From PubChem BioAssay AID1851 (National Center for Advancing Translational Sciences (NCATS), 2009)
In all, about 16,000 compounds went through this assay and about 4,000 (25%) were called active. Inconclusive results (about 26%) are left out. Only a sample is shown. Values without a mark were called inactive. The call rests on the fitted dose curve; in most records, active means well fitted curve in the direction sought with a large enough effect; inconclusive means small, poorly fitted or top-dose-only effect, or effect the other way; inactive means no such curve, though single readings can be large or run the other way.

The molecules below were run against Cytochrome P450 2C9 (Homo sapiens) (UniProt P11712) (assay: Cytochrome panel assay with activity outcomes). Conditions: recombinant CYP, pro-luciferin dealkylation, luminescence, p450-cyp2c9; series mostly up to 57.1 µM; activity, negative = inhibition: at the top concentration.
Method: The P450 gene superfamily is involved in the metabolism and clearance of xenobiotics. This assay used various human CYP P450 isozymes to measure the dealkylation of various pro-luciferin substrates to luciferin. The luciferin is then measured by luminescence after the addition of a luciferase detection reagent. Pro-luciferin substrate concentration in the assay was equal to its KM for its CYP P450 isozyme. Inhibitors and some substrates limit the production of luciferin, and decrease measured luminescence.
NCGC Assay Protocol Summary:
1, Reagent, 2 uL, Isozyme and Pro-Luciferin
2, Library compounds, 23 nl, 40 uM to 0.24 nM dilution series
3, Controls, 23 nl, Isozyme specific inhibitor
4, Reagent, 2 uL, NADPH regeneration solution
5, Incubation time, 60 min, Isozyme specific temperature
6, Reagent, 4ul, Detection reagent
7, Incubation time, 20 min, Isozyme specific temperature
8, Detection, 1 sec, ViewLux luminescent read
The luciferase-based P450-GloTM Screening Systems were obtained from Promega (Madison, WI) for CYP 1A2 (V9770), CYP 2C9 (V9790), CYP2 C19 (V9880), CYP 2D6 (V9890), and CYP 3A4 Luciferin-PPXE (V9910) and were adapted for 1,536-well microplates and an automated protocol. The control compounds furafylline for 1A2 (F124), sulfaphenazole for CYP 2C9 (S0758), ketoconazole for CYP 2C19 (K1003), quinidine for 2D6 (Q3625), and ketoconazole for 3A4 (K1003) were purchased from Sigma Aldrich (St. Louis, MO). Recombinant P450 enzymes were obtained from baculovirus constructs expressed in insect cells (BD/Gentest).
Medium-binding white solid Kalypsys plates used. Mixtures kept on ice. 1A2: 10 nM 1A2, 100 uM Luc-ME, 100 mM KPO4; 2C9: 10 nM 2C9, 100 uM Luc-H, 25 mM KPO4; 2C19: 5 nM 2C19, 10 uM Luc-H EGE, 50 mM KPO4; 2D6: 5 nM 2D6, 30 uM Luc-ME EGE, 100 mM KPO4; 3A4: 10 nM, 25 uM Luc-PPXE. All amounts are reflected in their final concentration, working concentration is 2x.
NADPH regeneration solution: 1.3 mM NADP+, 3.3 mM glucose-6-phosphate, 3.3 mM MgCl2, 0.4 U/mL glucose-6-phosphate dehydrogenase for all isozymes, 200 mM KPO4 for 3A4. Mixture prepared at RT but kept on ice during automated run.
RT incubation in auxilliary plate hotel for 1A2, 2D6, and 3A4; 37C for 2C9 and 2C19.
Keywords: P450, CYP1A2, CYP2C19, CYP2C9, CYP2D6, CYP3A4, Luciferase, MLSMR, MLSCN, NIH Roadmap, qHTS, NCGC
On the % scale 0 is the no-effect control and ±100 the full control effect.

Sequence of Cytochrome P450 2C9 (Homo sapiens) (P11712 whole entry, looked up): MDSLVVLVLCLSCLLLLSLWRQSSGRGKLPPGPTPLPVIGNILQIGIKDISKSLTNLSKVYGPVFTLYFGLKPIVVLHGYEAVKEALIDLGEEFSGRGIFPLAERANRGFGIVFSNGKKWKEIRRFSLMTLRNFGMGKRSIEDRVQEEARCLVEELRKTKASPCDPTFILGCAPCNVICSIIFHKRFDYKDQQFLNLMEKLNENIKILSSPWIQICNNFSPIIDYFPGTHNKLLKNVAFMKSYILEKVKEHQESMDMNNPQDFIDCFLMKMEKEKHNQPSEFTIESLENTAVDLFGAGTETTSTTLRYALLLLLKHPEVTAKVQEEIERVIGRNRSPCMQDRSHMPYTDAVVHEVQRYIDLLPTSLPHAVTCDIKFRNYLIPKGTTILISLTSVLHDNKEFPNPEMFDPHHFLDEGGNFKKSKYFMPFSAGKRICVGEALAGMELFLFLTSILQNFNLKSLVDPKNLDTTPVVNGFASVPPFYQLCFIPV

| Compound | activity, negative = inhibition | AC50 |
| --- | --- | --- |
| Cn1cccc1C(=O)N1CCC[C@@]2(CCN(c3ccccn3)C2)C1 | 3.61% | – |
| CCn1c(C)c(/C=N/Nc2nc3ccccc3s2)c2ccccc21 | 5.03% | – |
| CCOC(=O)CSC1=C(C#N)C(c2sccc2C)CC(=O)N1 (configuration not stated) | – | 12.6 µM (active) |
| CC1=C(C#N)C(Nc2ccc(Cl)cn2)(C(F)(F)F)C(=O)N1 (configuration not stated) | – | 14.1 µM (active) |
| NC(=O)C[C@H](N)C(N)=O | -1.03% [at 11.4 µM] | – |
| CCc1ccc(N2CC(C(=O)N/N=C/c3cccc([N+](=O)[O-])c3)CC2=O)cc1 (configuration not stated) | – | 3.55 µM (active) |
| Cc1n[nH]c(=S)n1/N=C/c1ccccc1OCc1ccc(Cl)cc1 | -9.86% | – |
| O=C(c1cnccn1)N1CCC2(CC1)CN(Cc1cc(C(F)(F)F)cc(C(F)(F)F)c1)C2 | 2.54% | – |
| Cc1cc(NC(=O)CSc2nc3ccccc3c(=O)n2CCCC(=O)NCc2ccco2)n[nH]1 | – | 4.47 µM (active) |
| CCOc1ccc(CCNC(=O)C2CC(=O)N(C3CCCC3)C2)cc1OCC (configuration not stated) | -18.7% | – |
| Fc1ccc(-c2csc(N3CCC(c4ccccc4)C3)n2)cc1 (configuration not stated) | – | 17.8 µM (active) |
| CCCS(=O)(=O)N1CCCC(C(=O)NCCCOC(C)C)C1 (configuration not stated) | -21.8% | – |
| CCOC(=O)c1ccccc1OCc1cc(/C=N/n2cnnc2)ccc1OC | – | 2.24 µM (active) |
| CN(C)C(=O)c1ccc(-c2nc(NCc3cccnc3)c3ccccc3n2)cc1 | 8.86% [at 2.29 µM] | – |
| CC(C)CN1CCC2(CC1)CCN(C(=O)c1cccn1C)CC2 | 28.9% | – |
| Cn1c(=O)c2c(nc(N/N=C\c3ccccc3C(=O)O)n2C)n(C)c1=O | 7.56% [at 11.4 µM] | – |
| O=C(Nc1nnc(CCS(=O)(=O)c2ccc(Br)cc2)s1)c1ccc([N+](=O)[O-])cc1 | 6.65% | – |
| Cc1occc1C(=O)NNC(=O)c1ccc(F)cc1 | -15.1% | – |
| Cc1noc(C)c1C(=O)N1CCC2(CCCN(C(=O)Nc3ccccc3)C2)CC1 | 3.13% | – |
| COc1cc(C(=O)Nc2ccc3c(c2)OCCO3)c(-n2cnnn2)cc1OC | -8.95% | – |
| COc1ccccc1NC(=O)C1=C(C)Nc2nc(-c3ccc(N(C)C)cc3)nn2C1c1ccncc1 (configuration not stated) | – | 8.91 µM (active) |
| C[C@@H]1/C=C\CC(=O)OC[C@H](C)C(=O)N2CCC[C@@H]2C(=O)OC1 | -11.7% [at 11.4 µM] | – |
| O=Nc1c(O)n(Cc2cccc(Cl)c2)c2ccccc12 | – | 2.51 µM (active) |
| c1ccc2c(NC3CC3)nc(-c3ccoc3)nc2c1 | -17.7% [at 2.29 µM] | – |

| Compound | activity, negative = inhibition | AC50 |
| --- | --- | --- |
| O=C(c1cc(C(F)(F)F)cc(C(F)(F)F)c1)N1CCC2(CC1)CN(Cc1ccccc1)C2 | 10.9% | – |
| COC(=O)c1ccc(Oc2coc3cc(OCc4cnn(-c5ccccc5)c4)ccc3c2=O)cc1 | 28.5% | – |
| CN(C)Cc1ccccc1-c1cc(N(C)Cc2ccco2)ncn1 | -3.1% [at 2.29 µM] | – |
| O=[N+]([O-])c1ccc(N2CCN(Cc3ccccc3)CC2)c(S(=O)(=O)N2CCOCC2)c1 | – | 17.8 µM (active) |
| CCCC(=O)Nc1c(C)n[nH]c1C | -15.9% | – |
| CC(/C=C/c1ccccc1)=N/NC(=O)CNC(=O)c1ccc2c(c1)OCO2 | -26% | – |
| CCCCNc1ccc(C(=O)OCCOCCOCCOCCOCCOCCOCCOCCOCCOC)cc1 | -19.2% [at 25.6 µM] | – |
| Cc1cc(C)c2c(N)c3ccccc3nc2n1 | -20.2% | – |
| NC(=S)N/N=C/c1ccccc1OCc1cccc(Cl)c1 | – | 1.58 µM (active) |
| CN(C)CCCNc1ncnc2nc[nH]c12 | 3.87% [at 11.4 µM] | – |
| COC(=O)C(NC(=O)c1ccccc1)=C1C=C(C)OC(C)=C1 | -8.95% | – |
| Cc1ccc(C)c(NC(=O)NCc2ccc(Cl)cc2)c1 | -2.65% [at 11.4 µM] | – |
| CCOC(=O)c1cc2c(=O)n3ccccc3nc2n(CCCOC)c1=NC(=O)C(C)(C)C | – | 1.58 µM (active) |
| C=CCn1c(NCc2ccccc2)nc2ccccc21 | 21.7% | – |
| O=C(OCc1ccc(Cl)cc1Cl)c1cccnc1Cl | – | 17.8 µM (active) |
| COC(=O)[C@H](C)NC(=O)[C@@H](C)CO | 10.7% [at 11.4 µM] | – |
| O=[N+]([O-])c1cc(F)c(N2CCOCC2)cc1N1CCCCC1 | – | 7.08 µM (active) |
| C/C(=N\NC(=O)c1cccc(Cl)c1)c1cccc(NC(=O)C(C)C)c1 | -1.8% | – |
| NCCNCC1CCNCC1 | 9.94% [at 11.4 µM] | – |
| CO[C@H]1COC(=O)[C@@H](C)COC(=O)[C@@H](Cc2ccccc2)NC(=O)C/C=C\[C@H]1C | 5.22% [at 11.4 µM] | – |
| COc1ccc2cc(C)c3nnc(SCC(=O)Nc4nc(-c5ccccc5)cs4)n3c2c1 | – | 2.82 µM (active) |
| Cc1cc(C)n2nc(-c3sccc3-n3cccc3)cc2n1 | -48.1% | – |
| NCCCCCCCCCCN | 3.55% | – |
